Source: PubChem BioAssay (NCATS)
Results filed as inconclusive are left out. The source made the active and inactive calls. Unless noted, calls come from the whole dose curve; as a rule, active = well fitted curve in the direction sought with a large enough effect; inconclusive = small, poorly fitted or top-dose-only effect, or another doubt; inactive = no such curve, though single readings can be large; an effect the other way counts as inactive or inconclusive.

What was measured:
[1] = target: Cytochrome P450 1A2 (Homo sapiens) (UniProt P05177); experiment: p450-cyp1a2 (AID 410; calls by dose curve; note: potency is the fitted concentration of half-maximal effect;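 for activity change, negative = inhibition: -100% = full effect of reference inhibitor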)
Chain of Cytochrome P450 1A2 (Homo sapiens) (P05177 whole entry, looked up): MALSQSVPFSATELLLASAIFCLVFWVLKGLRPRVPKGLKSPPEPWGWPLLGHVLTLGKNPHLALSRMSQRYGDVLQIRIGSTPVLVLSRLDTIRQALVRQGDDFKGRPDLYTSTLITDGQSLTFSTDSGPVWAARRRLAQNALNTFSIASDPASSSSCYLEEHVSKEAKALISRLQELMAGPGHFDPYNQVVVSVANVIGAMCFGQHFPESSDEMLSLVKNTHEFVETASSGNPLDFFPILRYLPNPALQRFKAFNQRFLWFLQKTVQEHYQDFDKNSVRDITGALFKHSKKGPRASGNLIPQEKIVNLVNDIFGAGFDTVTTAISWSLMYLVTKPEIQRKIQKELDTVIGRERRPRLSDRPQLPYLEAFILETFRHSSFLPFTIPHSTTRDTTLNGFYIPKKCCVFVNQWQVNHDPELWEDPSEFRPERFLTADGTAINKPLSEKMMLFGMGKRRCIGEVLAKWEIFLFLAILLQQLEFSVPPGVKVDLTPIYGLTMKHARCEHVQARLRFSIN
Summary of the method: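 Read-out is luminescence from luciferin produced by CYP1A2 demethylation of Luciferin-ME (100uM, at Km). Detection reagent stopped the 60 min NADPH-dependent reaction; signals were normalized to 57 uM furafylline.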

[2] = NFAT Signaling Pathway (AID 444; active = well fitted curve in either direction with a large enough effect, not every such curve was filed as active;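 note: carbachol stimulus at about its EC50 of 1 µM final; % is set by controls: 0 for no effect and ±100 for the full control effect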); details: Jurkat NFAT-bla M1, carbachol, beta-lactamase ratio, 5 h; at 17.2 µM (top of the series) unless noted
Summary of the method: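 Read-out: CCF4 FRET ratio (460 nm/530 nm) after 1 h RT dye loading, used for %activity and AC50 from titration series. Cells: Jurkat NFAT-β-lactamase/M1 line, treated with compound plus 1 uM carbachol for 5 h, 37 °C.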

[3] = Stat Signaling Pathway (AID 446; active = well fitted curve in either direction with a large enough effect, not every such curve was filed as active;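 note: ME-180 cervical cancer cells given 40 pM IL-6 alongside compound; SIE-controlled beta-lactamase reporter measured as 460/530 nm FRET emission ratio; % is set by controls: 0 for no effect and ±100 for the full control effect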); details: ME-180 SIE beta-lactamase reporter, IL-6 stimulated, 5 h; at 17.2 µM (top of the series) unless noted
Summary of the method: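 Overnight-plated ME-180 cells bearing a STAT Inducible Element beta-lactamase reporter; 5 h co-exposure to compound and 40 pM IL-6; values normalized to 300 pM IL-6 and 125 nM JAK inhibitor controls.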

[4] = target: Glucocorticoid receptor (Homo sapiens) (UniProt P04150); experiment: GR-GFP Redistribution (AID 450;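 active = compounds whose dose series gives a full or clear partial fitted curve of increased nuclear translocation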; note: potency is the fitted concentration of half-maximal effect)
Chain of Glucocorticoid receptor (Homo sapiens) (P04150 whole entry, looked up, the tested form may be a part): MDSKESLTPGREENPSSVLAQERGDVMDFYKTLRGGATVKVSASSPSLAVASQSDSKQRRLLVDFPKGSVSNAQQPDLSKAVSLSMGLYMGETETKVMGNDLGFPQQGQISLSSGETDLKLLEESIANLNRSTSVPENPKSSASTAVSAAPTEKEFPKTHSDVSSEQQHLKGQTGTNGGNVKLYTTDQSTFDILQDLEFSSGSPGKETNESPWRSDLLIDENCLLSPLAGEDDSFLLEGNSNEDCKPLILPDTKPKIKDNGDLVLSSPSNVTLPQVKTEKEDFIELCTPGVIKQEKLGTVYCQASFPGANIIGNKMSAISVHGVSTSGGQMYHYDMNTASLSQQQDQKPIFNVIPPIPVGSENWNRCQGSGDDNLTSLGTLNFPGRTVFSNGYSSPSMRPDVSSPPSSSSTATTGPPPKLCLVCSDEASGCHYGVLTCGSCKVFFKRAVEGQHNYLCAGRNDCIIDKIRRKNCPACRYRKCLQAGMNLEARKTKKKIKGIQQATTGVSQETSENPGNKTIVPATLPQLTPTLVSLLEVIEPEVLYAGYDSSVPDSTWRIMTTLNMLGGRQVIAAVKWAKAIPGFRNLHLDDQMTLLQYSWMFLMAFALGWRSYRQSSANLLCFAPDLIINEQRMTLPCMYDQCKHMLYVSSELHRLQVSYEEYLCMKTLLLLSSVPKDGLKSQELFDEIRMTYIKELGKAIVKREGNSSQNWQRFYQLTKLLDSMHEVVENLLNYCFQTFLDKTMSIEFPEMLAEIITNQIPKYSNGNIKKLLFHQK

[5] = target: Glucocorticoid receptor (Homo sapiens) (UniProt P04150); experiment: GR-EFC Redistribution (AID 451; calls by dose curve; note: potency is the fitted concentration of half-maximal effect); details: CHO-K1 GR-EFC translocation, beta-gal luminescence, 2 h
Summary of the method: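 Translocation of GR-ED fusion to nuclear EA restores b-gal, read by luminescence after 1 h room-temperature detection. Engineered CHO-K1 biosensor cells, 1,000/well, exposed 2 h at 37 C to titrations up to 46 uM final.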

[6] = target: Mitogen-activated protein kinase 10 (Mus musculus) (UniProt Q61831); experiment: JNK3 AlphaScreen Assay (AID 530; active = well fitted curve in either direction with a large enough effect, not every such curve was filed as active;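 note: kinase came from lysate of stimulated human HepG2 cells; signal reports phosphorylation of biotinylated GST-cJun 1-79 at Ser73 with 10 µM ATP; % is set by controls: 0 for no effect and ±100 for the full control effect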)
Summary of the method: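 Kinase buffer: 20 mM Tris-HCl pH 7.6, 10 mM MgCl2, 1 mM DTT, 0.1 mM Na3VO4, 0.01% Tween-20; ATP 10 uM. Substrate biotin-GST-cJun(1-79), enzyme from activated HepG2 lysates. Detection by Ser73 phospho-antibody AlphaScreen.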

[7] = target: Cytochrome P450 3A4 (Homo sapiens) (UniProt P08684); experiment: qHTS Assay for Inhibitors and Substrates of Cytochrome P450 3A4 (AID 884); note: potency is the fitted concentration of half-maximal effect; nearly all actives have a fitted effect of over 50% in size
Chain of Cytochrome P450 3A4 (Homo sapiens) (P08684 whole entry, looked up): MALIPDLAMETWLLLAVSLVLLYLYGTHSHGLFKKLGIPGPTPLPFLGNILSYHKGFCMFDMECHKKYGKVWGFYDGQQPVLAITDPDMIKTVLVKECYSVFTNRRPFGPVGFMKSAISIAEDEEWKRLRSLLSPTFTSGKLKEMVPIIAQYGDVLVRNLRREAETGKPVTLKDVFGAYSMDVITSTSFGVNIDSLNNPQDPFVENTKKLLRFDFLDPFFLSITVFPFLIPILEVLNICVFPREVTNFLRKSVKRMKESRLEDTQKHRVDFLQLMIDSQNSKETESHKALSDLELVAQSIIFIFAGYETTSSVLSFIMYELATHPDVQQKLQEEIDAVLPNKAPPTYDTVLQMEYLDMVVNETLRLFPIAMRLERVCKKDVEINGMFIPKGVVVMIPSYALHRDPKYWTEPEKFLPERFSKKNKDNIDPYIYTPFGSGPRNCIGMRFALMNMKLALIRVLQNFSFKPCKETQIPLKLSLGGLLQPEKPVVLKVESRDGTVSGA
Summary of the method: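 Luminescent readout of luciferin produced by CYP3A4 (20 nM) dealkylation of Luciferin-PPXE, 25 uM (its KM). NADPH-driven reaction ran 60 min at RT after 10 min compound preincubation; data scaled to 57 uM ketoconazole as 100% inhibition.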

[8] = target: Cytochrome P450 3A4 (Homo sapiens) (UniProt P08684); experiment: qHTS Assay for Activators of Cytochrome P450 3A4 (AID 885); note: nearly all actives have a fitted effect of over 65% in size
Summary of the method: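 Using 20nM recombinant human CYP3A4 in potassium phosphate (200mM), substrate Luciferin-PPXE at 25uM, luminescent luciferin detection followed a 60-min RT NADPH reaction; data scaled to 57 uM ketoconazole.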

[9] = target: Cytochrome P450 2C19 (Homo sapiens) (UniProt P33261); experiment: qHTS Assay for Inhibitors and Substrates of Cytochrome P450 2C19 (AID 899); note: potency is the fitted concentration of half-maximal effect; nearly all actives have a fitted effect of over 60% in size
Summary of the method: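 5nM enzyme + 10uM Luciferin-H EGE (=KM), 50mM KPO4; cpd pin-transferred, 10 min 37C; NADPH regen, 60 min 37C; stopped w/ luciferin detection reagent, 20 min; luminescence. Normalized to 57uM ketoconazole (AC100).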

[10] = Confirmation and Secondary Assay for Modulators of Hemoglobin Beta Chain Splicing at IVS2 705 locus (AID 930);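 note: HeLa cells stably expressing the EGFP-705 splicing reporter; GFP fluorescence per well restored by corrected splicing of the IVS2-705 intron in EGFP; % of control where 0% means no effect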
Summary of the method: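 Splice-correction reporter: EGFP cDNA split by beta-globin intron 2 bearing the 705 mutation, stably in HeLa. Compound incubation 2 days, 37C; fluorescent objects 5-250 µm summed per well.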

[11] = target: 3',5'-cyclic-AMP phosphodiesterase 4B (Homo sapiens) (UniProt Q07343); experiment: qHTS Assay for Inhibitors of PDE-IV (AID 607; active = well fitted activation curve with a large enough effect in the main read-out, with a control signal flat, not every such curve was filed as active; note: % of control where 0% means no effect)
Chain of 3',5'-cyclic-AMP phosphodiesterase 4B (Homo sapiens) (Q07343 whole entry, looked up): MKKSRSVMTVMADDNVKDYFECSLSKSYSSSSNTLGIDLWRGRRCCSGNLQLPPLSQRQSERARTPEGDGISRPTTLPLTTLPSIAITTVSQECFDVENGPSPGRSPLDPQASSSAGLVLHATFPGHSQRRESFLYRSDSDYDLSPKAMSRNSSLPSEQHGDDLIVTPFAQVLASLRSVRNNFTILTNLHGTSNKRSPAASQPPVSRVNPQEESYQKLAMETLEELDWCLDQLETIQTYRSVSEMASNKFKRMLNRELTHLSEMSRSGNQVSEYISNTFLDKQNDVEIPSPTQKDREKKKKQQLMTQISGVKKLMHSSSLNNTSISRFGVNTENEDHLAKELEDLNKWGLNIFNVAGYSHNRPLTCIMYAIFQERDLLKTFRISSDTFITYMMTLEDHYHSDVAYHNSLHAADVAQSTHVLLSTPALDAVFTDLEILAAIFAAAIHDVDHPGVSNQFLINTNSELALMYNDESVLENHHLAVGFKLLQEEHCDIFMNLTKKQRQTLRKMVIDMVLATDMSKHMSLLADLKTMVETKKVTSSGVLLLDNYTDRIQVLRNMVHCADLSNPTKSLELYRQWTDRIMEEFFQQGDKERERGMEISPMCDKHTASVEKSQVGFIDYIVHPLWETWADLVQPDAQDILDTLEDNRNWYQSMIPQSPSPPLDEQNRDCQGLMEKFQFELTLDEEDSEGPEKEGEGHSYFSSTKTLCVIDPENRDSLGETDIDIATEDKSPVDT
Summary of the method: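 Live HEK293 cells with a modified cyclic nucleotide-gated (CNG) channel report intracellular cAMP via membrane-potential dye fluorescence (ex 535/em 590 nm). Endogenous PDE-IV was targeted. Compounds were tested at up to 22.9 uM final; RO 20-1724 100 uM served as control.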

[12] = target: Guanine nucleotide-binding protein G(i) subunit alpha-1 (Homo sapiens) (UniProt P63096); experiment: qHTS Assay for Inhibitors of RGS12 GoLoco Motif Activity (Green Fluorophore) (AID 879);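 note: 0% = labeled peptide with Gαi1 and full inhibition = labeled peptide alone without protein; negative values mean loss of peptide binding seen as reduced polarization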
Chain of Guanine nucleotide-binding protein G(i) subunit alpha-1 (Homo sapiens) (P63096 whole entry, looked up): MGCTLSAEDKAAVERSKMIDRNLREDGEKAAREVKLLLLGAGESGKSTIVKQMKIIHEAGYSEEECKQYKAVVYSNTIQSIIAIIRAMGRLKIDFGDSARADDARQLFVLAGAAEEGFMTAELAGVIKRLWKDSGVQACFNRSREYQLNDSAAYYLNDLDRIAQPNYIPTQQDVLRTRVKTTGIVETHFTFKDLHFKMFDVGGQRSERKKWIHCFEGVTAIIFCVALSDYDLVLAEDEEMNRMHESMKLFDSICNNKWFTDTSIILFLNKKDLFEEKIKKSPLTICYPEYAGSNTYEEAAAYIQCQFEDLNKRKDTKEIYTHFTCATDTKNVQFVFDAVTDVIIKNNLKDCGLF
Summary of the method: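 A drop in FITC polarization marked displacement of the FITC-tagged RGS12 GoLoco peptide (10 nM) from Gαi1 (50 nM). Compounds were incubated 10 min at room temperature in Tris pH 7.5 buffer containing 150 mM NaCl, 0.1 mM GDP and 0.05% NP40; unlabeled peptide titration served as control.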

[13] = qHTS Assay for Identification of Small Molecule Agonists for Thrombopoietin (TPO) Signaling Pathway (AID 917); note: % is set by controls: 0 for no effect and ±100 for the full control effect
Summary of the method: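 Human TPO receptor–transfected Ba/F3 cells (murine, IL-3-dependent) in IL-3-deficient medium; compounds plus TPO at EC50, 26 pM final; 24 hrs, 37 C; GpIIb-luciferase luminescence after 10 min RT detection.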

[14] = target: Muscarinic acetylcholine receptor M1 (Rattus norvegicus) (UniProt P08482); experiment: qHTS Assay for Antagonists of Acetylcholine Muscarinic M1 Receptor: Measurement of IP-One Response (AID 944); note: nearly all actives have a fitted effect of over 75% in size
Chain of Muscarinic acetylcholine receptor M1 (Rattus norvegicus) (P08482 whole entry, looked up): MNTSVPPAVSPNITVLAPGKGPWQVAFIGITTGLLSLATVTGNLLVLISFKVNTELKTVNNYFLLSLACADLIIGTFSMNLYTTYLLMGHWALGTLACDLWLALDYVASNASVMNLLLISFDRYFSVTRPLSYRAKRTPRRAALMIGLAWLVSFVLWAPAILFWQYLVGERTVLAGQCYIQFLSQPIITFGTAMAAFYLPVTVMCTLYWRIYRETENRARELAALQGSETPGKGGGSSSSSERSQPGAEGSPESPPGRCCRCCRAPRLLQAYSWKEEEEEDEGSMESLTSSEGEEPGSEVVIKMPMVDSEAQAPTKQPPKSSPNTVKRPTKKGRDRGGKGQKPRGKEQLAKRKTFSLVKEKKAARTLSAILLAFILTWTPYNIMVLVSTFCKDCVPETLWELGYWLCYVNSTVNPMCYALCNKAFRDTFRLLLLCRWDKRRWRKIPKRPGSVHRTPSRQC
Summary of the method: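 Antagonism was measured as loss of carbachol-driven (EC80) IP1 accumulation in CHO cells carrying rat M1, using a homogeneous IP-One TR-FRET kit read at 620 and 665 nm.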

[15] = target: Pyruvate kinase (Leishmania mexicana) (UniProt Q27686); experiment: qHTS Validation Assay for Inhibitors of Leishmania Mexicana Pyruvate Kinase (AID 945);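 note: 0% = DMSO only neutral control wells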
Chain of Pyruvate kinase (Leishmania mexicana) (Q27686 2-499 E452W): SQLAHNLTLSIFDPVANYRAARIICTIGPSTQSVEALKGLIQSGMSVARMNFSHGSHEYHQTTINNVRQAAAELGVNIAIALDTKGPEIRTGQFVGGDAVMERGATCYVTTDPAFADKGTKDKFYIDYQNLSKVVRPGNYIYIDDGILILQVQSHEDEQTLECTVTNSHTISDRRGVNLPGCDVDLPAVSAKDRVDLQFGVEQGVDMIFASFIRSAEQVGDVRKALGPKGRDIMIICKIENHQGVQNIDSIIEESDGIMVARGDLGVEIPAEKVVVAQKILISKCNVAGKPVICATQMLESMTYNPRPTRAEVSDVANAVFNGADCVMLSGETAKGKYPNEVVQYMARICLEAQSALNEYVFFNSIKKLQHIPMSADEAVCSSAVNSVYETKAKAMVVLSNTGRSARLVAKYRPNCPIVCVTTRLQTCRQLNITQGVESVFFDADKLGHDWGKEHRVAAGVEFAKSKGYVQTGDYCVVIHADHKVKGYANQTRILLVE
Summary of the method: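 The enzyme is a highly purified E451W mutant of LmPYK used at 0.2 nM. It converts 0.5 mM PEP and 0.1 mM ADP over 1 h at room temperature; product ATP is quantified by luciferase luminescence relative to DMSO controls.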

[16] = target: Pyruvate kinase PKM (Homo sapiens) (UniProt P14618); experiment: qHTS Assay for Activators of Human Muscle Pyruvate Kinase (AID 954; active = well fitted curve in the direction sought with a large enough effect, not every such curve was filed as active;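 note: 0% = uninhibited enzyme and -100% = no enzyme or full thiadiazolimine inhibition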)
Chain of Pyruvate kinase PKM (Homo sapiens) (P14618 whole entry, looked up): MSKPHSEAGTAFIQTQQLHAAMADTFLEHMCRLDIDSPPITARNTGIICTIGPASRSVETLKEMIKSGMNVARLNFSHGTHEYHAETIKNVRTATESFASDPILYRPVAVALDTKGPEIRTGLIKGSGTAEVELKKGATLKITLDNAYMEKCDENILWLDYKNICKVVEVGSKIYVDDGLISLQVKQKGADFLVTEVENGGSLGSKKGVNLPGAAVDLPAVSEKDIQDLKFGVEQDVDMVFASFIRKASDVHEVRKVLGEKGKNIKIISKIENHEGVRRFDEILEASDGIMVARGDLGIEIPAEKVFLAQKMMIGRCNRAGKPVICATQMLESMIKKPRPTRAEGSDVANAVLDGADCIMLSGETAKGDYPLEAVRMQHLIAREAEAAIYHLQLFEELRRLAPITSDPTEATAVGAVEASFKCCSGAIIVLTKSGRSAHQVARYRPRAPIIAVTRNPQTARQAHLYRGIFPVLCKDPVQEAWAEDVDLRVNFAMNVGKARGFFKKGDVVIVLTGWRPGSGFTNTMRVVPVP
Summary of the method: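 Screening used highly purified human pyruvate kinase M2 under submaximal activity, with PEP at its Km and ADP below Km. After an hour at room temperature, ATP was read by luciferase luminescence.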

[17] = target: Alpha-galactosidase A (Homo sapiens) (UniProt P06280); experiment: Counterscreen for Glucocerebrosidase Inhibitors: qHTS Assay for Human alpha-Galactosidase at pH 4.5 (AID 992); note: 0% is about no effect
Chain of Alpha-galactosidase A (Homo sapiens) (P06280 whole entry, looked up): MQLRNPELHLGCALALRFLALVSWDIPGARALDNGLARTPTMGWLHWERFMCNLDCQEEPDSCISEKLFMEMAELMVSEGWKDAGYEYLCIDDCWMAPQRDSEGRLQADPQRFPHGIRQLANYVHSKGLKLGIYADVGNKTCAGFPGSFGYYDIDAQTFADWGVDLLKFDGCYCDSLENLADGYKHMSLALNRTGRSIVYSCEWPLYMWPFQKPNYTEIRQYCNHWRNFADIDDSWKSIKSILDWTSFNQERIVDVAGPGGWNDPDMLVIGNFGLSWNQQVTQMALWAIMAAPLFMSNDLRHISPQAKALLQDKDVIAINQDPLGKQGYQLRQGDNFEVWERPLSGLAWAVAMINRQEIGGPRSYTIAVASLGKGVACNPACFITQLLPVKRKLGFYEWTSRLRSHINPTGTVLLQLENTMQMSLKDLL
Summary of the method: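 Each compound is preincubated briefly with 2 nM enzyme before substrate addition (80 uM); plates then sit 20 min at ambient temperature, are quenched with 1M NaOH/1M glycine, and read fluorometrically.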

[18] = target: alpha-glucosidase (Oryza sativa, rice) (UniProt Q653V4); experiment: Counterscreen for Glucocerebrosidase Inhibitors: qHTS Assay for Rice alpha-Glucosidase at pH 5.0 (AID 997);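 note: 0% = full activity with enzyme and -100% = basal without enzyme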
Summary of the method: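 Endpoint fluorogenic assay at pH 5.0: compounds (0.7 nM to 77 uM) titrated against 4 nM rice enzyme and 400 uM 4-MU-alpha-glucoside for 20 min at room temperature; NaOH/glycine stop, read ex 365/em 440 nm, Hill-fitted AC50.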

[19] = AP1 Signaling Pathway (AID 357; active = well fitted curve in either direction with a large enough effect, not every such curve was filed as active; note: % is set by controls: 0 for no effect and ±100 for the full control effect); details: ME-180 AP-1-bla reporter, EGF-induced, beta-lactamase ratio, 5 h; at 17.2 µM (top of the series) unless noted
Summary of the method: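 ME-180 cells with beta-lactamase reporter under AP-1 response element, stimulated with EC50 EGF; compounds tested in titration series, 5 h at 37 °C. CCF4 substrate added 2.5 h at room temperature; 460/530 nm emission ratio gave %activity and AC50.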

FC(F)(F)c1ccccc1-c1nc(Nc2ccncc2)c2ccccc2n1
inactive: activity change, negative = inhibition [2] -8.21% [at 7.69 µM] | activity, negative = inhibition [3] -14.6% [at 7.69 µM] | Potency [4] > 46 µM | Potency [5] > 46 µM | Potency [6] | Potency [8] | Potency [10]
active: Potency [1] 10 µM | Potency [7] 0.631 µM | Potency [9] 2 µM

CCCCC#Cc1nc(N)c2ncn([C@@H]3O[C@@H](C(=O)NCC)[C@H](O)[C@@H]3O)c2n1
inactive: Potency [1] | activity change, negative = inhibition [2] 15.6% [at 38 µM] | Potency [4] > 46 µM | Potency [5] > 46 µM | Potency [6] | Potency [11] | outcome [12] | Potency [8] | Potency [13] | Potency [14] | Potency [15] | outcome [16] | outcome [17] | outcome [18]

Cn1c(N2CCOCC2)nc2c1c(=O)n(Cc1ccc(Cl)c(Cl)c1)c(=O)n2C
inactive: activity change, negative = inhibition [19] -18.7% | Potency [4] > 20.6 µM
